High-throughput results deposited in PubChem BioAssay by The Scripps Research Institute Molecular Screening Center.
A selection: hits, their analogues and other compounds. The true share with any hit is near 4.1%.
hcDAF-12 act = H. contortus DAF-12 activation, primary screen; activation, % at 6.8 µM; HEK293 hcDAF-12 lit1-tk-luc reporter, luminescence; 0% DMSO, 100% Δ7-dafachronic acid; actives 1.4% (n = 370,000);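 active means activation above the mean of all tested compounds plus 3 SD, cut at about 5.5% in these data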;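 further: 100% = response to 3 µM Δ7-dafachronic acid high control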
DAX1 inh-1 = DAX1 (NR0B1) inhibition, primary screen; HEK293T StAR-luciferase reporter, SF-1/DAX-1 repression relief; inhibition, % at 6.8 µM; actives 1.1% (n = 370,000);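 active means inhibition above the mean over all tested compounds plus 3 SD, cut at about 3.6% in these data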;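 further: 0% = DAX-1 cells with DMSO and 100% = cells lacking DAX-1 with DMSO; higher inhibition means more luminescence from relief of DAX-1 repression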
hgDAF-12 ag = agonists of H. glycines DAF-12 nuclear receptor | HEK293 GAL4-hgDAF12 UAS-luciferase reporter, agonist luminescence; normalized to butyrate control | activation, % at 6.8 µM | actives 1.8% (n = 370,000);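 active means activation above a cutoff set at the mean of all screened compounds plus 3 SD, cut at about 10% in these data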;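 further: 0% = DMSO wells and 100% = sodium butyrate wells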
DAX1 inh-2 = inhibitors of human orphan nuclear receptor DAX1 (NR0B1); P51843; HEK293 Gal4-DAX1 luciferase reporter, luminescence; inhibition, % at 6.75 µM; actives 0.99% (n = 340,000); AID 504766;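 active means inhibition above the mean over all tested compounds plus 3 SD, cut at about 4.2% in these data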;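 further: 0% = DAX1-transfected cells with DMSO and 100% = empty-vector control cells with DMSO; inhibition shows as a rise in luminescence from relieved DAX1 repression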
ssDAF12 agonist = S. stercoralis DAF-12 activation, primary screen; HEK293 ssDAF-12/GRIP1 lit1-tk-luc reporter, luminescence; % of 3 µM dafachronic acid response; actives 1% (n = 370,000); activation, % at 6.8 µM;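 active means activation above the mean over all tested compounds plus 3 SD, cut at about 0.9% in these data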;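 further: 0% = DMSO-only wells and 100% = 3 µM delta7-dafachronic acid wells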
DAX1 conf = confirmation of human DAX1 (NR0B1) inhibitors | shares compounds with DAX1 inh-1 | HEK293T StAR-promoter luciferase reporter, SF-1/DAX-1 repression | inhibition, % at 6.8 µM | actives 87% (n = 2,400);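 active means inhibition above the average of every tested compound plus 3 SD, cut at about 3.8% in these data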;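 further: 0% = DAX-1 cells with DMSO and 100% = no DAX-1 control cells with DMSO; active compounds raise luminescence by relieving repression of the StAR reporter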
Target sequence (P51843 whole entry, looked up): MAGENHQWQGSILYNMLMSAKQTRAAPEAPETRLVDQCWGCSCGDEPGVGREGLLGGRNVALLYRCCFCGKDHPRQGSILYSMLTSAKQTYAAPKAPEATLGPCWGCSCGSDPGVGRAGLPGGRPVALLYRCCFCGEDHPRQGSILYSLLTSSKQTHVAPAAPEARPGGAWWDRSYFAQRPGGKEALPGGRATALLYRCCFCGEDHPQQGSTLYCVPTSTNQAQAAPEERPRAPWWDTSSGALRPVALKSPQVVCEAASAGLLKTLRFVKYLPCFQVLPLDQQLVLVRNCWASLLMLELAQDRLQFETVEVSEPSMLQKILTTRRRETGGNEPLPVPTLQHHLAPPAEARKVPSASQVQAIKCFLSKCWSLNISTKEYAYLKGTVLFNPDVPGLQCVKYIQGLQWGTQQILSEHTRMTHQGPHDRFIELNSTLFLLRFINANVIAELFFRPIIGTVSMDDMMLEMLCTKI
SF1 AF2mut Luc = nonselective inhibitor or artifact in SF-1 mutant DAX1 counter-screen | shares compounds with DAX1 inh-1 | inhibition, % at 6.8 µM | HEK293 StAR-luciferase, SF-1 AF2 mutant, luminescence | AID 652136 | actives 78% (n = 2,400);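 active means inhibition above the mean of all tested compounds plus 3 SD, cut at about 3% in these data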;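 further: 0% = DAX-1 transfected cells with DMSO and 100% = cells without DAX-1 with DMSO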
The depositor's hits bear a star; · = not tested or not shown.

SMILES	hcDAF-12 act	DAX1 inh-1	hgDAF-12 ag	DAX1 inh-2	ssDAF12 agonist	DAX1 conf	SF1 AF2mut Luc
COC(=O)C1=C(C)N(Cc2cccc(C(F)(F)F)c2)C(=NCc2ccc(OC)cc2)NC1c1ccc(Cl)cc1 (centres undefined)	-1	0	-1	·	-1	·	·
CN(C)CCNc1nc2sc3c(c2c(=O)n1CCc1ccccc1)CCCCC3	-1	1	2	7.0*	-1	·	·
Cc1cc(NCCCn2ccnc2)n2nc(-c3ccc(Cl)cc3)cc2n1	3	0	3	0	-1	·	·
COc1ccc(NS(=O)(=O)c2cccc(C(=O)NCC3(N4CCCCC4)CCCCC3)c2)cc1	1	7.8*	4	1	-1	10*	5.4*
O=C(CNC(=O)c1ccc2c(c1)OCO2)Nc1ncccc1O	2	5.3*	7	1	0	6.1*	3.7*
COc1cc(C(=O)N/N=C(\C)c2ccccn2)cc(OC)c1OC	1	8.3*	-5	-2	0	-1	0
Cc1ccc(C(=O)Nc2ccc3c(c2)CCC3)cc1	5	4.6*	6	-4	0	6.0*	4.2*
Cc1ccc(NC(=O)c2cc(-c3ccco3)on2)cc1	1	0	3	0	-2	·	·
COc1ccc(N2CCN(CCNS(=O)(=O)c3ccccc3[N+](=O)[O-])CC2)cc1	-4	-1	-2	·	-1	·	·
O=C(NCc1ccc(F)cc1)c1cc2ccccn2n1	-1	-1	2	1	0	·	·
COc1cc(C(=O)N/N=C(\C)c2ccc(NC(=O)Cc3ccccc3)cc2)ccc1O	4	6.9*	8	1	1.1*	6.2*	4.2*
Cn1cccc1C(=O)N1CCN(S(=O)(=O)c2cccc3ccccc23)CC1	-2	0	-1	·	-1	·	·
COc1cc(NC2c3ccccc3C(=O)N2c2ccc(C)cn2)cc(OC)c1OC (centres undefined)	2	6.1*	8	4	0	3	3.1*
COc1ccc(C(CNC(=O)c2cccc(NC(=O)c3cccs3)c2)N2CCCC2)cc1 (centres undefined)	1	4.5*	2	1	-1	6.4*	3.7*
COc1cc(C)ccc1OCc1cc(C(=O)N2CCN(C3CCCCC3)CC2)no1	3	5.7*	11*	1	0	5.7*	3.8*
O=C(Cc1ccc(Br)cc1)Nc1ccc(S(=O)(=O)N2CCCC2)cc1	-2	-3	0	0	-1	·	·
COC(=O)C1CCC(=O)N1C(c1ccc(OC)cc1)c1cc(OC)c(OC)c(OC)c1 (centres undefined)	0	6.2*	-5	1	-1	20*	-7
CCOC(=O)c1oc2cc(O)c(CC)cc2c(=O)c1-c1cscn1	0	0	3	0	0	·	·
N/C(=N\c1nc2ccccc2o1)NC(=O)c1ccccc1F	1	1	3	1	-1	·	·
Cc1ccc(C(=O)NCC(=O)Nc2ccc3c(c2)CCC3)cc1	3	2	4	4	-1	·	·
N/C(=N\OC(=O)c1ccc([N+](=O)[O-])cc1)c1cccnc1	0	0	2	1	-1	·	·
COc1ncccc1-c1nnn(-c2ccccc2Br)n1	2	0	1	0	-1	·	·
COc1ccc(CNC2CCC23CCC(C)CC3)cc1OC (centres undefined)	-1	·	-1	·	-1	·	·
COc1ccc(N2CCN(C(=O)c3cc4c(s3)CCCCC4)CC2)cc1	0	4.5*	2	1	-1	3	2
COC(=O)CC1COc2ccccc2N1C(=O)c1ccc(OC)cc1 (centres undefined)	-1	0	1	1	-1	·	·
SMILES	hcDAF-12 act	DAX1 inh-1	hgDAF-12 ag	DAX1 inh-2	ssDAF12 agonist	DAX1 conf	SF1 AF2mut Luc
COc1ccc(S[C@]2(C(=O)N3CCOCC3)CC(=O)N(c3ccc(C#N)cc3)[C@@H]2c2ccc(OC)cc2)cc1	-2	-2	-2	·	-1	·	·
CC(C)N(C(=O)[C@H]1C[C@H](CC(=O)NCCN2CCOCC2)C(=O)N2CCc3c([nH]c4ccc(Cl)cc34)[C@]12C)C(C)C	-1	5.5*	-2	-1	-2	0	0
O=C(Nc1ccc(CN2CCOCC2)cc1)c1cc2ccccn2n1	4	6.2*	5	-2	-1	9.8*	3.0*
Cc1ccc(NC(=O)Nc2ccc3c(c2)OCO3)c(OC(F)F)c1	1	5.7*	9	2	0	9.1*	7.1*
Cc1ccc(-c2nc3ccccc3c(=O)n2N)cc1	4	1	3	0	1	·	·
CN(C(=O)C1CCC(=O)N(Cc2cccc(F)c2)C1)C1CCCCC1 (centres undefined)	0	5.2*	8	2	1	4.0*	2
CC(=O)OC12CCCN(C1)/C(=C/c1ccccc1)C2 (centres undefined)	-2	0	0	·	-1	·	·
Cc1cc2c(c(C)c1CCO[C@@H]1O[C@H](CO)[C@@H](O)[C@H](O)[C@H]1O)C(=O)[C@@H](C)[C@@H]2O	-1	0	1	-1	-1	·	·
COC(=O)c1cc(-c2ccc(C)c3ccccc23)c(=O)n2c1CCC2	-1	0	-3	·	-1	·	·
O=C(NC(=S)Nc1ccc2ncccc2c1)c1ccccc1	3	4.8*	12*	1	-1	7.7*	5.8*
COc1cc(C=C2C(=O)C=CC2=O)ccc1O	0	-3	-1	·	-1	·	·
O=C(Nc1cc2c(cc1Br)OCCCO2)c1cccnc1	1	2	2	1	-1	·	·
O=C(Nc1ccc(Cl)cc1)Nc1cccc(C(=O)O)c1	5	3	12*	·	-1	·	·
COC(=O)c1cc2c(c3c4ccccc4n(S(=O)(=O)c4ccc(OC)cc4)c13)C(=O)N(Cc1ccccc1OC)C2	1	0	0	·	0	·	·
C=CCc1cc(Cl)ccc1OCCOCCNCCOC	-2	0	-2	0	-1	·	·
Cc1ccc(NC(=O)CCC(=O)c2cccs2)c(Br)c1	3	8.0*	7	2	0	7.6*	5.5*
Cc1cc(Cl)n2ncc(-c3ccccc3)c2n1	2	1	6	3	-1	·	·
CC(=O)c1ccc(NC(=S)N2CCCC2)cc1	1	5.1*	0	1	0	3	2
Cc1nc2cc(NC(=O)N3c4ccccc4CC3C)ccc2o1 (centres undefined)	6.0*	5.2*	6	2	1.2*	6.8*	4.1*
c1ccc(C2=NNC(=NC3CC3)SC2)cc1	5	6.8*	12*	-2	1	5.3*	2
C=CCN(C(=O)c1oc2c(Cl)cc(C)cc2c1C)C1CCS(=O)(=O)C1 (centres undefined)	1	5.2*	6	1	0	6.1*	4.0*
C=C1CCC2C(C)(C)CCC[C@]2(C)[C@H]1CC1=C(O)C(=O)C(CO)=CC1=O (some centres undefined)	-6	-7	-14	·	-1	·	·
N#C/C(=N\Nc1cccc(F)c1)C(=N)N1CCCCCC1	5	6.8*	13*	7.0*	1.7*	19*	8.6*
